The whole screen tested about 5,500 compounds, of which about 2,000 (36%) were called active. Another 18% or so got no clear call; they are omitted. Cut-off read from the data, not from the text of the source: active = normalized growth mostly below about 0.91 (no sharp cut-off); inconclusive = no clear call, values can overlap the other calls; inactive = mostly above about 0.92. The list shows a part of the results.
Experiment: chemical genetic growth profiling, strain panel (AID 1159580);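 note: tested at 20 µM; growth read once vehicle control cultures reached saturation at 30 °C; 1 = growth at the plate median or of vehicle wells; lower values mean less growth of the strain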
Conditions: S. cerevisiae deletion strains, growth OD

Measured: normalized growth

O=C(O)/C(=C/c1c(C(=O)O)[nH]c2cc(Cl)cc(Cl)c12)c1ccccc1
inactive: locus YAL013W, strain DEP1, stronger effect = lower value 0.99 | locus YAL040C, strain CLN3, stronger effect = lower value 1.07 | locus YCL061C, strain MRC1 (second series), stronger effect = lower value 0.977 | locus YDR150W, strain NUM1, stronger effect = lower value 0.979 | locus YDR363W, strain ESC2, stronger effect = lower value 1.03 | locus YER002W, strain NOP16, stronger effect = lower value 0.993 | locus YGR229C, strain SMI1, stronger effect = lower value 0.999 | locus YJR075W, strain HOC1, stronger effect = lower value 0.988 | locus YMR263W, strain SAP30, stronger effect = lower value 0.979 | locus YMR307W, strain GAS1, stronger effect = lower value 1.01 | locus YNL175C, strain NOP13, stronger effect = lower value 0.996 | locus YNL197C, strain WHI3, stronger effect = lower value 0.98 | locus YNL224C, strain SQS1, stronger effect = lower value 0.977 | locus YNL322C, strain KRE1, stronger effect = lower value 0.975 | locus YOR083W, strain WHI5 (second series), stronger effect = lower value 0.99 | locus YPL055C, strain LGE1, stronger effect = lower value 0.985

From PubChem BioAssay AID1159580 (chemical genetic matrix, 2015)
